In PubChem BioAssay (NCATS):
Results filed as inconclusive are left out. Where a call stands in place of a potency, no number is given. Activity calls are given as the source filed them. The call rests on the fitted dose curve; in most records, active means well fitted curve in the direction sought with a large enough effect; inconclusive means small, poorly fitted or top-dose-only effect, or another doubt; inactive means no such curve, though single readings can be large; an effect the other way counts as inactive or inconclusive.

Key:
[1] = qHTS of pediatric cancer cell lines to identify multiple opportunities for drug repurposing: Primary screen for SK-N-MC cells (AID 1347093); further: potency means the concentration at half of the fitted maximal effect
Procedure, shortened: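 Metabolically active cells were quantified by ATP-dependent luminescence (CellTiter-Glo, 15 min at room temperature) following 48 h treatment. Cells had been plated at 500-1,000 per well and settled for 5 h beforehand.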

[2] = qHTS of pediatric cancer cell lines to identify multiple opportunities for drug repurposing: Primary screen for BT-37 cells (AID 1347094); further: potency means the concentration at half of the fitted maximal effect
Procedure, shortened: (§1)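 Primary screen of approved and investigational compounds on cells in growth media at 37 degrees C, 5% CO2. MIPE set at 11-point and NPC set at 8-point dilutions; viability scored by ATP-based luminescence at 48 hours.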

[3] = qHTS of pediatric cancer cell lines to identify multiple opportunities for drug repurposing: Primary screen for NB-EBc1 cells (AID 1347095); further: potency means the concentration at half of the fitted maximal effect
Procedure, shortened: as §1

[4] = qHTS of pediatric cancer cell lines to identify multiple opportunities for drug repurposing: Primary screen for U-2 OS cells (AID 1347096); further: nearly all actives have a fitted effect of over 50% in size
Procedure, shortened: (§2)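 Cells (500-1,000/well) rested 5 h, then received compounds for 48 h; metabolically active cells were measured by CellTiter-Glo luminescence. Final concentrations spanned up to 46 µM (MIPE, 11-point) or 0.59 nM-46 µM (NPC, 8-point) in primary screens, 11-point in follow-ups.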

[5] = qHTS of pediatric cancer cell lines to identify multiple opportunities for drug repurposing: Primary screen for SK-N-SH cells (AID 1347098); further: nearly all actives have a fitted effect of over 65% in size; further: potency means the concentration at half of the fitted maximal effect
Procedure, shortened: as §2

[6] = qHTS of pediatric cancer cell lines to identify multiple opportunities for drug repurposing: Primary screen for NB1643 cells (AID 1347099); further: nearly all actives have a fitted effect of over 50% in size
Procedure, shortened: as §1

[7] = qHTS of pediatric cancer cell lines to identify multiple opportunities for drug repurposing: Primary screen for LAN-5 cells (AID 1347100); further: potency means the concentration at half of the fitted maximal effect
Procedure, shortened: as §2

[8] = qHTS of pediatric cancer cell lines to identify multiple opportunities for drug repurposing: Primary screen for BT-12 cells (AID 1347101); further: nearly all actives have a fitted effect of over 25% in size; further: potency means the concentration at half of the fitted maximal effect
Procedure, shortened: as §2

[9] = qHTS of pediatric cancer cell lines to identify multiple opportunities for drug repurposing: Primary screen for Rh18 cells (AID 1347102); further: nearly all actives have a fitted effect of over 65% in size
Procedure, shortened: as §2

[10] = qHTS of pediatric cancer cell lines to identify multiple opportunities for drug repurposing: Primary screen for Saos-2 cells (AID 1347097); further: nearly all actives have a fitted effect of over 40% in size; further: potency means the concentration at half of the fitted maximal effect
Procedure, shortened: as §1

Row | Compound | Potency [1] | Potency [2] | Potency [3] | Potency [4] | Potency [5] | Potency [6] | Potency [7] | Potency [8] | Potency [9] | Potency [10]
1 | O=c1[nH]c(=O)n([C@H]2O[C@H](CO)[C@@H](O)[C@@H]2O)cc1/C=C\Br | inactive | inactive | inactive | inactive | inactive | inactive | inactive | inactive | inactive | –
2 | COC(=O)c1ccc(NC(C)=O)cc1OC | inactive | inactive | inactive | inactive | inactive | inactive | inactive | inactive | inactive | –
3 | CCCC(CCC)(C(=O)OCC)C(=O)OCC | inactive | inactive | inactive | inactive | inactive | inactive | inactive | inactive | – | –
4 | C#Cc1ccc(-c2ccccc2F)cc1 | inactive | inactive | inactive | inactive | – | – | inactive | inactive | inactive | inactive
5 | CC(=O)OCC(=O)Nc1cc(C#N)cc(NC(=O)COC(C)=O)c1Cl | inactive | inactive | inactive | inactive | inactive | inactive | inactive | inactive | inactive | –
6 | COc1cc(OC)nc(O[C@H](C(=O)O)C(OC)(c2ccccc2)c2ccccc2)n1 | inactive | inactive | inactive | inactive | inactive | inactive | – | inactive | – | –
7 | CN1CCN(N)CC1 | inactive | inactive | inactive | inactive | inactive | inactive | inactive | inactive | inactive | –
8 | c1ccc2c(c1)CCc1ccccc1N2 | inactive | inactive | inactive | inactive | inactive | inactive | inactive | inactive | inactive | –
9 | CC(C)CCCC(C)NCCC(C)C (configuration not stated) | inactive | inactive | inactive | inactive | inactive | inactive | inactive | inactive | inactive | –
10 | CC(C)=CCC/C(C)=C/CC/C(C)=C/C(=O)OCC(=O)[C@@]1(O)CC[C@H]2[C@@H]3CCC4=CC(=O)C=C[C@]4(C)[C@H]3[C@@H](O)C[C@@]21C | inactive | inactive | 21.1 µM (active) | inactive | inactive | inactive | 13.3 µM (active) | – | inactive | –
11 | CC(C)(C)CC(=O)OCC(=O)[C@@]1(O)CC[C@H]2[C@@H]3CCC4=CC(=O)C=C[C@]4(C)[C@H]3[C@@H](O)C[C@@]21C | inactive | inactive | inactive | inactive | inactive | inactive | – | inactive | inactive | –
12 | CCOC(=O)c1ccc(OCCN2C[C@H](O)[C@@H](O)[C@H](O)[C@H]2CO)cc1 | inactive | inactive | inactive | inactive | inactive | inactive | – | inactive | inactive | –
13 | Cc1ccc(Cl)c(OCC(O)CNC(C)(C)C)c1 (configuration not stated) | inactive | inactive | inactive | inactive | – | inactive | inactive | inactive | inactive | –
14 | CC(=O)O[C@@H]1C(=O)O[C@@H]2[C@H]1OC(=O)[C@@H]2OC(C)=O | 3.76 µM (active) | inactive | inactive | – | inactive | – | – | inactive | inactive | inactive
15 | CC1(C)O[C@@H]2C[C@H]3[C@@H]4CCC5=CC(=O)C=C[C@]5(C)[C@@]4(F)[C@@H](O)C[C@]3(C)[C@]2(C(=O)CO)O1 | inactive | inactive | inactive | inactive | – | – | inactive | inactive | inactive | –
16 | CC(COc1ccccc1)NN (configuration not stated) | inactive | inactive | inactive | inactive | – | inactive | inactive | inactive | inactive | –
17 | Oc1ccccc1 | inactive | inactive | inactive | inactive | – | inactive | – | inactive | – | –
18 | CCCCCN(CCCOC)C(=O)C(CCC(=O)O)NC(=O)c1ccc(Cl)c(Cl)c1 (configuration not stated) | inactive | inactive | inactive | – | inactive | inactive | – | inactive | inactive | inactive
19 | O=C(Nc1ccc(Cl)cc1)Nc1ccc(Cl)c(C(F)(F)F)c1 | 4.73 µM (active) | 27.6 µM (active) | 5.96 µM (active) | – | 8.64 µM (active) | – | – | 9.78 µM (active) | – | 13.3 µM (active)
20 | CCS(=O)(=O)c1ccc(OC)c(C(=O)OC)c1 | inactive | inactive | inactive | – | inactive | – | inactive | inactive | inactive | inactive
21 | CO/N=C(/C(=O)N[C@@H]1C(=O)N2C(C(=O)OCOC(=O)C(C)(C)C)=C(C)CS[C@H]12)c1csc(N)n1 | 26.6 µM (active) | inactive | inactive | – | inactive | inactive | inactive | inactive | inactive | –
